# Columns and labels:
# Experiment in all cases: DAPPL (digital affinity profiling via proximity ligation, sequencing); 10 mM Tris-HCl pH 7.5, 50 mM NaCl, 1 mM DTT, 4% glycerol, room temperature, 30 min; GST-TFs on glutathione beads, 16-mer random dsDNA library, 0.1% formaldehyde crosslink after washing; high values mean tight binding
# Details in all cases: protein: recombinant; tags: N-terminal GST; dsDNA, one strand shown
# FLI1 = molecular target: T1, FLI1 (Homo sapiens, UniProt Q01543 1-452)
# T1 sequence: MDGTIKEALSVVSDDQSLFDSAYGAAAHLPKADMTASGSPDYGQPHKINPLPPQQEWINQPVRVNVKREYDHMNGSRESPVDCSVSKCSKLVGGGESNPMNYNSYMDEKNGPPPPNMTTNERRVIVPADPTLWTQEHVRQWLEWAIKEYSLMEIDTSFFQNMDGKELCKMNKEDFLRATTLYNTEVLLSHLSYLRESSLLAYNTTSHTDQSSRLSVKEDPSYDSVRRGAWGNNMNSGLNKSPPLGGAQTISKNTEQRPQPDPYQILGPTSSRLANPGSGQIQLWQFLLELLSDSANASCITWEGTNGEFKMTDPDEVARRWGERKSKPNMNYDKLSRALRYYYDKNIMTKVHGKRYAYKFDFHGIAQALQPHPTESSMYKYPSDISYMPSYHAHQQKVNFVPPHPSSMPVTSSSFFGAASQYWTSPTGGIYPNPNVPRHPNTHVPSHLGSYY
# Method in brief: (§1)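 Pools were built from human transcription factors expressed in yeast as GST fusions, captured on glutathione beads and DNA-barcoded, along with a tag-only sample. Incubation with 200 nmole of a 16-mer random double-stranded DNA library lasted 30 min at room temperature in Tris/NaCl/DTT/glycerol buffer, and was followed by washing, 0.1% formaldehyde crosslinking, proximity ligation, PCR amplification and Illumina NextSeq500 sequencing. Binding signal is the quotient of each hexamer's read frequency for a factor and its frequency for the tag-only sample.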
# ELK1 = molecular target: T2, ELK1 (Homo sapiens, UniProt P19419 1-428)
# T2 sequence: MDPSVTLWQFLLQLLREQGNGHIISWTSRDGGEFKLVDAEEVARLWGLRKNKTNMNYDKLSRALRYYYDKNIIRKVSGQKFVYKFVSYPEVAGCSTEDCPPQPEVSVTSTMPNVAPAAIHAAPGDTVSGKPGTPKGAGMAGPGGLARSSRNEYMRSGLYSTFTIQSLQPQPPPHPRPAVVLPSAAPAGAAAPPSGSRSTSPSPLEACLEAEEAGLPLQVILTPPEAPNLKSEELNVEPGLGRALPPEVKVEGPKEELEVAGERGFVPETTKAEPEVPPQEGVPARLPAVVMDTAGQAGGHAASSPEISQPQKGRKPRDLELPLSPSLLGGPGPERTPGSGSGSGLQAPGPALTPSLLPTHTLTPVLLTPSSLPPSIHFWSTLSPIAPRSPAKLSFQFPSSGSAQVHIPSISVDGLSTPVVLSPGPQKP
# Method in brief: as §1
# GABPA = molecular target: T3, GABPA (Homo sapiens, UniProt Q06546 1-454)
# T3 sequence: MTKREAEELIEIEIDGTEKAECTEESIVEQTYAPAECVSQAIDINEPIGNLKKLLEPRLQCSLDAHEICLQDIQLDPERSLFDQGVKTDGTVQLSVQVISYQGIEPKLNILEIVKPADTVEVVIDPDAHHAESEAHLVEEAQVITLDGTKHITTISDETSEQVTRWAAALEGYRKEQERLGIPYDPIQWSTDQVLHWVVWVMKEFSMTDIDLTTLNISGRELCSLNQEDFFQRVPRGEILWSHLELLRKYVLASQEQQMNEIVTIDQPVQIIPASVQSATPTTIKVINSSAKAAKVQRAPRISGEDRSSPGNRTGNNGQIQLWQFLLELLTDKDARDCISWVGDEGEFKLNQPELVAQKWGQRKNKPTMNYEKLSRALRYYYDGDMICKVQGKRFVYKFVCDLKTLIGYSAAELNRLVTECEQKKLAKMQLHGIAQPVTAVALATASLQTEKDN
# Method in brief: as §1
# ERG = molecular target: T4, ERG (Homo sapiens, UniProt P11308 1-479)
# T4 sequence: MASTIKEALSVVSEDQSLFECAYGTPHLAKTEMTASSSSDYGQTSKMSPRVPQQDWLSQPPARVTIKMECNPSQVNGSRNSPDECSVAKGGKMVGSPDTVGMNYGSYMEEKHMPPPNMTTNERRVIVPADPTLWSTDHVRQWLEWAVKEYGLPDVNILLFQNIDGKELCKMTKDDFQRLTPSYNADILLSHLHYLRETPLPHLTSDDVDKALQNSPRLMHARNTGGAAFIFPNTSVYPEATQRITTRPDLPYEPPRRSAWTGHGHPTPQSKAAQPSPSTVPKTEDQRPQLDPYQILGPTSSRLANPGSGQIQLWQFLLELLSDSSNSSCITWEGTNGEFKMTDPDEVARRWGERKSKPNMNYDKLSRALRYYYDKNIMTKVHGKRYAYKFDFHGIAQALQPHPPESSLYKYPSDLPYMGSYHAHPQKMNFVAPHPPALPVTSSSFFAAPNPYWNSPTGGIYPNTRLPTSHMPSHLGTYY
# Method in brief: as §1
# ELF1 = ELF1 (Homo sapiens, UniProt P32519 1-619)
# Method in brief: as §1
# EHF = molecular target: T5, EHF (Homo sapiens, UniProt Q9NZC4 1-300)
# T5 sequence: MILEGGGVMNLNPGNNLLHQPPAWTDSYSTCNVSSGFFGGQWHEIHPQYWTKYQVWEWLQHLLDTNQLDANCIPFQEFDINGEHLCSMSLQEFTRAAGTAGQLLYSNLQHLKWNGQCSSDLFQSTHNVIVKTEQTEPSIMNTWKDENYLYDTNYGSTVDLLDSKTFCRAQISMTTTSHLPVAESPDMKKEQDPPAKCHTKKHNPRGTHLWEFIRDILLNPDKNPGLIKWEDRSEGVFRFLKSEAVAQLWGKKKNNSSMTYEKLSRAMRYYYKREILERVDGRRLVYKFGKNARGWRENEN
# Method in brief: as §1
# SPI1 = SPI1 (Homo sapiens, UniProt P17947 1-270)
# Method in brief: as §1
# SPIB = SPIB (Homo sapiens, UniProt Q01892 1-262)
# Method in brief: as §1
# ELK3 = molecular target: T6, ELK3 (Homo sapiens, UniProt P41970 1-407)
# T6 sequence: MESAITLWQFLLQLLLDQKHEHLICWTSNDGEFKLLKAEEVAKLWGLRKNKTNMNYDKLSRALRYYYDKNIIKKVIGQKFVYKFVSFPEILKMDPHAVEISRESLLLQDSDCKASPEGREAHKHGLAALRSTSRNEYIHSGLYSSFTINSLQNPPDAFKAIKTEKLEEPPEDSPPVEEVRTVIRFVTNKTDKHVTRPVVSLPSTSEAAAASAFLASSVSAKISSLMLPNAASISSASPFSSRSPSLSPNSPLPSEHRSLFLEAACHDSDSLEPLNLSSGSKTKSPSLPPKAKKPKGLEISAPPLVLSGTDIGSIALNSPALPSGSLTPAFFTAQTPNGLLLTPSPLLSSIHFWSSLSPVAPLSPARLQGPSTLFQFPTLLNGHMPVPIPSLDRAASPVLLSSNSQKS
# Method in brief: as §1
# Chain of SPIB (Q01892 whole entry): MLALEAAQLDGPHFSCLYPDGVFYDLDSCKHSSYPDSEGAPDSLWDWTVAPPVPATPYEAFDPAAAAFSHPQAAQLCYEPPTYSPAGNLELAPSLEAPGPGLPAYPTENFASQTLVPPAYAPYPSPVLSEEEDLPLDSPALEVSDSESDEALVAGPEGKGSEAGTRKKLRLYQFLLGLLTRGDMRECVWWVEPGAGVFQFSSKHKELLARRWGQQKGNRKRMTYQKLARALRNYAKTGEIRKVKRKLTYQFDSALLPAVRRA
# Chain of ELF1 (P32519 whole entry): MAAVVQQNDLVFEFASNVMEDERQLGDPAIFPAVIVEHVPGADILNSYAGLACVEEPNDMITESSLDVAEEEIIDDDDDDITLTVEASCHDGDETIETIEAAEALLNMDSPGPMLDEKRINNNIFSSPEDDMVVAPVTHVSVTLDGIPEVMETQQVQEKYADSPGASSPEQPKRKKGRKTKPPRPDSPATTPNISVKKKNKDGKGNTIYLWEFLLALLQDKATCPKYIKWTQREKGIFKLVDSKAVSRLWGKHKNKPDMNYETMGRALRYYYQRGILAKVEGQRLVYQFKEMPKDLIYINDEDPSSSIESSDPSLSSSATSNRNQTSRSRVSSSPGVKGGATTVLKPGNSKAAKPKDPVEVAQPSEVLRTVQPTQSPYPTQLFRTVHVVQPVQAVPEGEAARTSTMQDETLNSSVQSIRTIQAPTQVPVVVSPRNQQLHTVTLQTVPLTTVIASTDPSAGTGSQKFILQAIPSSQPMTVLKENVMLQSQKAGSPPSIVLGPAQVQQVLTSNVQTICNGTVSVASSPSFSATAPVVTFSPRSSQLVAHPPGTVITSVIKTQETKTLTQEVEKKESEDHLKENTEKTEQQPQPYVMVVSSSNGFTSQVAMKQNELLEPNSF
sequence,measurement,setting,value
TACTCA,binding signal,FLI1,"1.14 fold enrichment (6-mer frequency, TF over GST control)"
same,binding signal,ELK1,"1.24 fold enrichment (6-mer frequency, TF over GST control)"
same,binding signal,GABPA,"1.2 fold enrichment (6-mer frequency, TF over GST control)"
same,binding signal,ERG,"1.19 fold enrichment (6-mer frequency, TF over GST control)"
same,binding signal,ELF1,"1.19 fold enrichment (6-mer frequency, TF over GST control)"
same,binding signal,EHF,"1.3 fold enrichment (6-mer frequency, TF over GST control)"
same,binding signal,SPI1,"1.14 fold enrichment (6-mer frequency, TF over GST control)"
same,binding signal,SPIB,"1.36 fold enrichment (6-mer frequency, TF over GST control)"
same,binding signal,ELK3,"1.2 fold enrichment (6-mer frequency, TF over GST control)"
